Rango complex inh: qHTS Assay for Inhibitors of Rango (Ran-regulated importin-beta cargo) - Importin beta complex formation | Importin subunit beta-1 (Homo sapiens), Q14974 | hit rate 0.031% among 340,000 | Potency, µM (series often up to 92.2 µM), inactives show at the highest dose inhibition of complex formation | Rango CFP/YFP FRET sensor + importin beta, 45 min; calls by dose curve;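 note: 0% = DMSO wells and 100% = buffer wells lacking importin beta; nearly all actives have a fitted effect of over 15% in size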
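FRET biosensor (snurportin 1 IBB flanked by EYFP and cerulean), 50 nM, with compound 5 min, then 0.125 microM importin beta in PBS, 1 mM DTT, 0.02% Tween-20, 0.1% BSA. CFP/YFP ratio read after 45 min at room temperature; pre-read flags interference.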
Tb PFK block: qHTS Assay to Find Inhibitors of T. brucei phosphofructokinase; hit rate 0.17% among 330,000; T. brucei PFK, ADP-Glo luminescence; AID 485367, 2010; Potency, µM (doses to about 57.5 µM), for inactives: at the highest dose activity, negative = inhibition, hits mostly inhibitors;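 note: 0% = uninhibited 1x PFK enzyme wells and -100% = no-enzyme wells; nearly all actives have a fitted effect of over 60% in size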
Target sequence (O15648 whole entry, looked up): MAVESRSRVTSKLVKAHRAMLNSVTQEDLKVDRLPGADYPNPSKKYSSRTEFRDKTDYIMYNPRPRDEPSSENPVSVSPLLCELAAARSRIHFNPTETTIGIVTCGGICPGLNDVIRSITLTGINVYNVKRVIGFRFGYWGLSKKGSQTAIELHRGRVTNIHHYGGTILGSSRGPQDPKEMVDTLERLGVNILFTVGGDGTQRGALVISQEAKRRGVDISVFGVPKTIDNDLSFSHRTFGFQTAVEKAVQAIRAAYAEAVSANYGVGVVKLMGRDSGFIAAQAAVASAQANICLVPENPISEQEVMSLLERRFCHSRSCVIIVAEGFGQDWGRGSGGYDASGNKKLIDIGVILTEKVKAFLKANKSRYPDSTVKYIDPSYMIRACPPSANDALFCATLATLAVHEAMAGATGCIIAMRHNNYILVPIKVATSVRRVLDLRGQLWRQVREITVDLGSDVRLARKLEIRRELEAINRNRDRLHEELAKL
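1.25 nM PFK with 0.5 mM F6P and 0.1 mM ATP in 0.1 M TEA pH 8.0, 5 mM MgCl2, incubated 45 min at room temperature; ADP measured by ADP-Glo luminescence; compounds titrated up to 57 uM.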
PKM2 act: qHTS Assay for Activators of Human Muscle isoform 2 Pyruvate Kinase; Pyruvate kinase PKM (Homo sapiens), P14618; purified PKM2, Kinase-Glo ATP luminescence, activation; response scale: 0% is enzyme alone, no compound; AID 1631, 2009; Potency, µM (top dose mostly 57.5 µM), for inactives: top-dose activation, actives largely listed as activators; hit rate 0.34% among 260,000; note: % is set by controls: 0 for no effect and ±100 for the full control effect; nearly all actives have a fitted effect of over 55% in size
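Purified hPK-M2 (>95%) run at intermediate activity with 0.1 mM ADP and 0.5 mM PEP in 50 mM imidazole pH 7.2, KCl, MgCl2; 1 h room temperature. ATP formed read by Kinase-Glo luminescence; normalized to uninhibited and no-enzyme controls.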
Rango dissoc inh: qHTS Assay for Inhibitors of RanGTP induced Rango (Ran-regulated importin-beta cargo) - Importin beta complex dissociation; Biochemical FRET Rango-importin beta, RanGTP-induced dissociation; Potency, µM (series often up to 46.1 µM), for the others: top-dose activity change, negative = inhibition; hit rate 0.071% among 340,000; AID 540253, 2011; calls by dose curve; note: % of control where 0% means no effect; nearly all actives have a fitted effect of over 45% in size
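Rango (0.1 uM)–importin beta (0.25 uM) complex; RanGTP-RCC1 trigger; 45 min RT; CFP/YFP FRET read.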
PGK inhibitor: qHTS Assay to Find Inhibitors of Phosphoglycerate Kinase; PGK/GAPDH coupled, Kinase-Glo luminescence, 60 min; Potency, µM (doses to about 57.5 µM), inactives show top-dose activity change, negative = inhibition, usual class: inhibitors; hit rate 0.043% among 380,000; note: % is set by controls: 0 for no effect and ±100 for the full control effect; nearly all actives have a fitted effect of over 60% in size
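Recombinant glycosomal PGK reaction used 1,3-bisphosphoglycerate generated in-well by GAPDH (100nM final) in 100mM TEA pH 7.6, 5mM MgCl2, 0.01% Tween-20. After 60 minutes at room temperature, ATP was read by Kinase-Glo Plus luminescence end-point.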
ELG1 repair inh: qHTS screen for small molecules that inhibit ELG1-dependent DNA repair in human embryonic kidney (HEK293T) cells expressing luciferase-tagged ELG1; Potency, µM (series often up to 46.1 µM), for inactives: at the highest dose activity change, negative = inhibition, most hits filed as inhibitors; AID 504467, 2011; hit rate 2.3% among 330,000; HEK293T ELG1-luciferase reporter, luminescence, 16 h; DNA damage induced by 5-fluorouridine; note: % is set by controls: 0 for no effect and ±100 for the full control effect; nearly all actives have a fitted effect of over 55% in size
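Reporter activity after DNA damage by 5-fluorouridine is monitored. Compound-treated cells incubate 16 hr at 37 °C, then ONE-Glo is added for 30 min before luminescence reading.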
The depositor's hits bear a star; i = inactive; ? = inconclusive; nt = no result given; [ ] = dose if it differs, or a comment. Rows were chosen to be rich in hits. Some 2.4% of all compounds tested hit in one or more screens of this group. Unless noted, calls come from the whole dose curve; as a rule, active = well fitted curve in the direction sought with a large enough effect; inconclusive = small, poorly fitted or top-dose-only effect, or another doubt; inactive = no such curve, though single readings can be large; an effect the other way counts as inactive or inconclusive. Potency is the fitted concentration of half-maximal effect.

SMILES | Rango complex inh | Tb PFK block | PKM2 act | Rango dissoc inh | PGK inhibitor | ELG1 repair inh
Cc1ccccc1NS(=O)(=O)c1nnc(NC(=O)c2ccccc2C)s1 | 0% | -1% | -4% | 8% | 6% | 7%
O=C(NCc1ccc(Cl)cc1)c1cccc(NC(=O)c2ccccc2)c1 | -3% | -4% | -5% | -6% | -11% | 18µM*
COC(=O)c1c(-c2ccccc2)[nH]c(-c2nccc3ccccc23)c1C(=O)OC | nt | nt | nt | nt | 3% | nt
COc1ccc(OCC2c3cc(OC)c(OC)cc3CCN2C(=O)COc2ccc(Cl)cc2Cl)cc1 (stereo not given) | nt | nt | nt | nt | 2% | nt
Cc1csc2c(N3CCN(C(=O)c4ccc(C(C)(C)C)cc4)CC3)ncnc12 | -1% | 3% | 2% | -16% | -8% | 15µM*
Cc1cc(N2CCN(Cc3ccccc3)CC2)n2nc(C)c(-c3ccccc3)c2n1 | 0% | 4% | 5% | -2% | -4% | ?
Cc1ccccc1OCCOC(=O)c1c(-c2ccccc2)noc1C | 1% | -1% | nt | 1% | i | ?
CC(=O)N1CCc2c(sc(NC(=O)CSc3ccccc3)c2-c2nc3ccccc3s2)C1 | nt | nt | nt | nt | 1% | nt
COc1cc(C(=S)N2CCOCC2)cc(OC)c1OS(=O)(=O)c1ccc(C)cc1 | -4% | -2% | 0%[11.5 µM] | 1% | -5% | ?
CN(C)c1cc[n+](CC(=O)c2ccc(Br)cc2)cc1 | -4% | 0% | 4% | 24% | 7% | 9.2µM*
Cc1cccc(NS(=O)(=O)c2ccc(C(=O)N3CCN(c4ccccc4O)CC3)cc2)c1C | 3% | -1% | 14% | 19% | -1% | 21µM*
Cc1cccc(NC(=O)c2sc(NC(=O)COc3ccccc3)c(C#N)c2C)c1C | 5% | 1% | 2% | -14% | i | -3%
O=C(Nc1ccc2nc(SCCOc3ccccc3Cl)sc2c1)c1cccs1 | nt | nt | nt | nt | 8% | nt
O=S(=O)(Nc1cc(Cl)ccc1-n1cncn1)c1ccccc1Cl | -4% | -1% | nt | -6% | 2% | -5%
O=C(Cn1cnc2c(cnn2-c2ccccc2)c1=O)N1CCCc2ccccc21 | -3% | -2% | -1% | -10% | 2% | 21µM*
Cc1cccc(-c2nnc(SCC#N)n2C)c1 | ? | 1% | -6% | -29% | -8% | 3%
CC(=O)Oc1ccc(-c2csc(Nc3ccc(S(N)(=O)=O)cc3)n2)cc1 | 0% | 0% | -11% | 0% | -1% | -9%
CCC(=O)N1CCN(c2ccc(NC(=O)c3ccco3)cc2Cl)CC1 | 3% | -3% | -1% | -9% | 8% | ?
Cc1cccc(NC(=O)CNC(=O)c2cccc(-n3cccc3)c2)c1C | -1% | 21µM* | nt | 13% | ? | 0%
COc1cc(-c2cc(C(=O)Nc3nc4ccccc4s3)c3ccccc3n2)cc(OC)c1OC | 0% | -1% | -2% | 16% | -2% | 5.2µM*
C#CCOCCOCCOCCNc1nc(N2CCN(C(=O)[C@H](CCCCN)n3cc(CCCC)nn3)CC2)nc(N2CCN(C(=O)[C@H](CCCCN)n3cc(CCC(=O)O)nn3)CC2)n1 | 0% | -4% | nt | 10% | -7% | 21%
O=C(CCCc1cccs1)N1CCN(S(=O)(=O)c2ccccc2Br)CC1 | 2% | -1% | 11µM* | -7% | -5% | ?
O=C1CC(=O)N(Cc2ccco2)C(=O)N1 | ? | 24µM* | 3% | ? | 5µM* | 0%

Assay outcomes: PubChem, National Center for Advancing Translational Sciences (NCATS)
